From publication PMC7862700, “An all-to-all approach to the identification of sequence-specific readers for epigenetic DNA modifications on cytosine”

What was measured:
Experiment in all cases: DAPPL (digital affinity profiling via proximity ligation, sequencing); 10 mM Tris-HCl pH 7.5, 50 mM NaCl, 1 mM DTT, 4% glycerol, room temperature, 30 min; GST-TFs on glutathione beads, 16-mer random dsDNA library, 0.1% formaldehyde crosslink after washing; high values mean tight binding
Conditions in all cases: protein: recombinant; tags: N-terminal GST; dsDNA, one strand shown
FLI1 = biological target: T1, FLI1 (Homo sapiens, UniProt Q01543 1-452)
T1 sequence: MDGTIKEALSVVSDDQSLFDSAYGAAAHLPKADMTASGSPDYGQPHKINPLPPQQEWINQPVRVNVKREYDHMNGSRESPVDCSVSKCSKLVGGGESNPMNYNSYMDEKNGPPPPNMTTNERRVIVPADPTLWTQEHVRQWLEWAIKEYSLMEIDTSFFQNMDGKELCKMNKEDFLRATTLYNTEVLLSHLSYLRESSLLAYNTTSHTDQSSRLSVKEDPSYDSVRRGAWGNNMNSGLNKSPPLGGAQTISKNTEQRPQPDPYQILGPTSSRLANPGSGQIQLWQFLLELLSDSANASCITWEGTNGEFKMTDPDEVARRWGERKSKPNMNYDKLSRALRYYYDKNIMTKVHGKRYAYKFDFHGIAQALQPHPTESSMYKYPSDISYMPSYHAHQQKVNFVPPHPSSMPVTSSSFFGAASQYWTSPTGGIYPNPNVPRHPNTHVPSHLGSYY
How it was run: (§1)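 Pools were built from human transcription factors expressed in yeast as GST fusions, captured on glutathione beads and DNA-barcoded, along with a tag-only sample. Incubation with 200 nmole of a 16-mer random double-stranded DNA library lasted 30 min at room temperature in Tris/NaCl/DTT/glycerol buffer, and was followed by washing, 0.1% formaldehyde crosslinking, proximity ligation, PCR amplification and Illumina NextSeq500 sequencing. Binding signal is the quotient of each hexamer's read frequency for a factor and its frequency for the tag-only sample.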

ELK1 = biological target: T2, ELK1 (Homo sapiens, UniProt P19419 1-428)
T2 sequence: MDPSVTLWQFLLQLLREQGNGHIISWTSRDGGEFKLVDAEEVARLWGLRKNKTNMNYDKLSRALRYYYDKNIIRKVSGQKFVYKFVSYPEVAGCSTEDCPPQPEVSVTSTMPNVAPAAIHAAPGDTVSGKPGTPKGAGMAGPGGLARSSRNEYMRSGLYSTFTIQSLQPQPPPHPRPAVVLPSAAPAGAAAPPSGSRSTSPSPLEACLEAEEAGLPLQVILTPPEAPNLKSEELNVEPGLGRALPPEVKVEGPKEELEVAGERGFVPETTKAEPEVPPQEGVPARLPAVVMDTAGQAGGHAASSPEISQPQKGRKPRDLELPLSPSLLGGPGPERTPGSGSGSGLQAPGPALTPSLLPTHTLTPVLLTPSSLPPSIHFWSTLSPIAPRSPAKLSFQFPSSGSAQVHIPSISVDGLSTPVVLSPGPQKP
How it was run: as §1

GABPA = biological target: T3, GABPA (Homo sapiens, UniProt Q06546 1-454)
T3 sequence: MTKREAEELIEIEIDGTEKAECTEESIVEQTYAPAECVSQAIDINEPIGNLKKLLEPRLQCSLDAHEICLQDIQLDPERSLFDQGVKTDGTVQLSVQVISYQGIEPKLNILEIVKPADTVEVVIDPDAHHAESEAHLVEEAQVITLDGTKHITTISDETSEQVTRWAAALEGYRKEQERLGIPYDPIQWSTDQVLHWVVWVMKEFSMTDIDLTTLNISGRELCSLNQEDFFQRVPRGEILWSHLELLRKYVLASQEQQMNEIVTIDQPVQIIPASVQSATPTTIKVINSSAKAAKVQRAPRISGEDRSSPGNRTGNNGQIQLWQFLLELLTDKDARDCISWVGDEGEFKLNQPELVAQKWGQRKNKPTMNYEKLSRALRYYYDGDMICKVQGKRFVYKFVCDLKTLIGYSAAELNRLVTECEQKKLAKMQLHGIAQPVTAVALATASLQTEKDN
How it was run: as §1

ERG = biological target: T4, ERG (Homo sapiens, UniProt P11308 1-479)
T4 sequence: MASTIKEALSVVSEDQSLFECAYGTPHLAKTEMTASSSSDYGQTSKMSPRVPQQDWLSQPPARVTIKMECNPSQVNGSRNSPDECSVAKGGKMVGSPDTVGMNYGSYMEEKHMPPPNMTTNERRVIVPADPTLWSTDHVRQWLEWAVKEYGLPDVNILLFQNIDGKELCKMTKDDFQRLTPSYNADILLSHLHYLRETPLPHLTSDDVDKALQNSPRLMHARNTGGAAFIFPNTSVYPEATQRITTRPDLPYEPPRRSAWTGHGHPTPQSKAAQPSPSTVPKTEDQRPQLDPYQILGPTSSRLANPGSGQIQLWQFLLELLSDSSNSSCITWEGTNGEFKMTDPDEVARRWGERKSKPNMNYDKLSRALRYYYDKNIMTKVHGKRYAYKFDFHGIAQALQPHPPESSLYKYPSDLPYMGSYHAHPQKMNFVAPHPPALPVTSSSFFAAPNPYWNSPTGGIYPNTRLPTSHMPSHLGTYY
How it was run: as §1

ELF1 = ELF1 (Homo sapiens, UniProt P32519 1-619)
Chain of ELF1 (P32519 whole entry): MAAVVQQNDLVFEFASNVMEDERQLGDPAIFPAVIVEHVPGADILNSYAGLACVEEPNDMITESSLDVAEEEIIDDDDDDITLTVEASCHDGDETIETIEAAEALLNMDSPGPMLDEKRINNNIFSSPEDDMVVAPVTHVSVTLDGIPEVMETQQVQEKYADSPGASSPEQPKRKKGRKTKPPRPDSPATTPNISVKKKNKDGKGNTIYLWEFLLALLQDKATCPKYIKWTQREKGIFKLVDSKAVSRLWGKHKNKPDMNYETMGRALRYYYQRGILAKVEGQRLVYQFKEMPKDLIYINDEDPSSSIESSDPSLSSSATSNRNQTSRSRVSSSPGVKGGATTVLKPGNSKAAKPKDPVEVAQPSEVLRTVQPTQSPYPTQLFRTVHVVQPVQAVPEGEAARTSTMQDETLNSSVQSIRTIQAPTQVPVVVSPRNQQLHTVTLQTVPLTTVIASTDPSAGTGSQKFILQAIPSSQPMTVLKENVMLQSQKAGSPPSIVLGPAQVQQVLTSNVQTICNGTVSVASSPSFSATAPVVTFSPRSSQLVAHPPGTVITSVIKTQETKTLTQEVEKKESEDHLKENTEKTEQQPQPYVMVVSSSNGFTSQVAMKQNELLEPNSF
How it was run: as §1

EHF = biological target: T5, EHF (Homo sapiens, UniProt Q9NZC4 1-300)
T5 sequence: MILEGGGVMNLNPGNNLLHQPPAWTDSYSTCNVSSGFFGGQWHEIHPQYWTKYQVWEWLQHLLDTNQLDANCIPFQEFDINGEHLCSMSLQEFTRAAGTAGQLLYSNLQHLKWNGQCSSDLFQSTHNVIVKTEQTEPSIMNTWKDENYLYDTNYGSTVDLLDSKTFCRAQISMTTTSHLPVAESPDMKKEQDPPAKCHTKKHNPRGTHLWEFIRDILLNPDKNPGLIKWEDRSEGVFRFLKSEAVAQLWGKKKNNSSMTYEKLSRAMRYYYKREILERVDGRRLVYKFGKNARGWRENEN
How it was run: as §1

SPI1 = SPI1 (Homo sapiens, UniProt P17947 1-270)
How it was run: as §1

SPIB = SPIB (Homo sapiens, UniProt Q01892 1-262)
Chain of SPIB (Q01892 whole entry): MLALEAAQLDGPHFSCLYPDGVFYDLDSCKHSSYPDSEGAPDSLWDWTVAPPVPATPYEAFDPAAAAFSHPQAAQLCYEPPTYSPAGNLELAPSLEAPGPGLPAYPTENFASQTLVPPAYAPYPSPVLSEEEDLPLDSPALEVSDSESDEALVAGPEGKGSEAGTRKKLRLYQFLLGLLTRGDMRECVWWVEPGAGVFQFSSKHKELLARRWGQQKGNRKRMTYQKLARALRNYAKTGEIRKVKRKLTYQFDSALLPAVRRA
How it was run: as §1

ELK3 = biological target: T6, ELK3 (Homo sapiens, UniProt P41970 1-407)
T6 sequence: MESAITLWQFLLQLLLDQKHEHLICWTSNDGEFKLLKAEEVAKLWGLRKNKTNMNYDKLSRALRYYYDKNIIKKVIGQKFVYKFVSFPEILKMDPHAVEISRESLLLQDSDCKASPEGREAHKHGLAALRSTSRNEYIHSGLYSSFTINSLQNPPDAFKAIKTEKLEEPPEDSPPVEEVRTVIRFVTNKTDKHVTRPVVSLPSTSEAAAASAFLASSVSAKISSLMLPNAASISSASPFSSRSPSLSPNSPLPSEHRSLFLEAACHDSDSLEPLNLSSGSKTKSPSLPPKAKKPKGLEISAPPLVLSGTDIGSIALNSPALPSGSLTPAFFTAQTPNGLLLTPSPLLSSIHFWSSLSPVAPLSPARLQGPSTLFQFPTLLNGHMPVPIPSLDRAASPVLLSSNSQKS
How it was run: as §1

FEV = biological target: T7, FEV (Homo sapiens, UniProt Q99581 1-238)
T7 sequence: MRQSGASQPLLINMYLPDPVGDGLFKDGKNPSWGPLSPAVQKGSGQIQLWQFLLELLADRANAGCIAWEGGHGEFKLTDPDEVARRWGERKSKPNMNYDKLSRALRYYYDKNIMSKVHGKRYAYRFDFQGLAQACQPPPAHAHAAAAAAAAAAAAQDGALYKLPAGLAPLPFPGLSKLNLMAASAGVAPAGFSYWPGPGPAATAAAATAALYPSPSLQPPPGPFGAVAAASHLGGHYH
How it was run: as §1

ETV5 = ETV5 (Homo sapiens, UniProt P41161 1-510)
Chain of ETV5 (P41161 whole entry): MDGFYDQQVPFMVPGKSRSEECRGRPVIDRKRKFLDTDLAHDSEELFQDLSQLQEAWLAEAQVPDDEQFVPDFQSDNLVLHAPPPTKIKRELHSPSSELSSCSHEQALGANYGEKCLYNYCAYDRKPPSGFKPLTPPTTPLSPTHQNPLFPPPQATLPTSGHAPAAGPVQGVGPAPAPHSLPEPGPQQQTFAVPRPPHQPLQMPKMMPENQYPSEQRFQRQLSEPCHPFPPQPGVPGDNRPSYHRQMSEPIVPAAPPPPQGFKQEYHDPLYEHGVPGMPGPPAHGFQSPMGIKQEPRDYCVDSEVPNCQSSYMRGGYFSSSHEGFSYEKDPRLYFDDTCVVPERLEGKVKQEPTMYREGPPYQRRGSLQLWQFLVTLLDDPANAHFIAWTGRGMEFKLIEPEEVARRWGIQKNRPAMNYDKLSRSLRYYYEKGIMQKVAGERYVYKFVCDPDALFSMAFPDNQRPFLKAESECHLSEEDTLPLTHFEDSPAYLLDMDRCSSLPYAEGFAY
How it was run: as §1

SPIC = biological target: T8, SPIC (Homo sapiens, UniProt Q8N5J4 1-248)
T8 sequence: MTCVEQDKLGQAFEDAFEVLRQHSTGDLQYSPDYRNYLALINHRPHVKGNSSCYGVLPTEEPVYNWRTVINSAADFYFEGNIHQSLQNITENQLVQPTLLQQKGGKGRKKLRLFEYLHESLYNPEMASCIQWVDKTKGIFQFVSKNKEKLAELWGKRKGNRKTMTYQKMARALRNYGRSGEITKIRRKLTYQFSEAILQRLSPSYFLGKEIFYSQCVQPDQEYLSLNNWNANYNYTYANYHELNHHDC
How it was run: as §1

ELF4 = ELF4 (Homo sapiens, UniProt Q99607 1-663)
Chain of ELF4 (Q99607 whole entry): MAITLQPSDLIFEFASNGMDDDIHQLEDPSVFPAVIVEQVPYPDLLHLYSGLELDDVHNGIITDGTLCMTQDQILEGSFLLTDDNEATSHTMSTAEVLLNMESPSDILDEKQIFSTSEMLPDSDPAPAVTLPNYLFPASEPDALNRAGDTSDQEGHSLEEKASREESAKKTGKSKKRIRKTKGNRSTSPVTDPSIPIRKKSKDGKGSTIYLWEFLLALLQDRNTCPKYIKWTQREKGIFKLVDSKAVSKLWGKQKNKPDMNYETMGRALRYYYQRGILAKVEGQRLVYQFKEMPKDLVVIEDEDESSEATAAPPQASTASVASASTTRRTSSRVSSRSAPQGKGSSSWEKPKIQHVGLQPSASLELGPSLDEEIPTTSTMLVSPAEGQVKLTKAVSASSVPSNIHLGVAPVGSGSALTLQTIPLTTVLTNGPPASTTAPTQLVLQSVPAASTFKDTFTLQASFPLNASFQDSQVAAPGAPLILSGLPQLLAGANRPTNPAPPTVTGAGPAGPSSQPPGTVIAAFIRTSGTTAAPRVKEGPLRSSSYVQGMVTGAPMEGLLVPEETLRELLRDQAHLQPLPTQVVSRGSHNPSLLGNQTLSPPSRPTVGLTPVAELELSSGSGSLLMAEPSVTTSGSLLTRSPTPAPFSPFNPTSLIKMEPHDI
How it was run: as §1

ELK4 = biological target: T9, ELK4 (Homo sapiens, UniProt P28324-2 1-405)
T9 sequence: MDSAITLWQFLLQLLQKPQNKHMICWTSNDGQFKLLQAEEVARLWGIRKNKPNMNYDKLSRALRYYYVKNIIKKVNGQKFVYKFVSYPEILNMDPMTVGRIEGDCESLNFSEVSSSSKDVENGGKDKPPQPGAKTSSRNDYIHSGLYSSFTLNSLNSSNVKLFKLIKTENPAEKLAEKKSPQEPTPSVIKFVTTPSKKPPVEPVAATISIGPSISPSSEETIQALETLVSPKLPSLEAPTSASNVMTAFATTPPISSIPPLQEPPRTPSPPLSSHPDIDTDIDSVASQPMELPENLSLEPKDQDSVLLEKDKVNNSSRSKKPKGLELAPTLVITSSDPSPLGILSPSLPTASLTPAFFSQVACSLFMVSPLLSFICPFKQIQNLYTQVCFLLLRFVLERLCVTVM
How it was run: as §1

ETV2 = biological target: T10, ETV2 (Homo sapiens, UniProt O00321 1-342)
T10 sequence: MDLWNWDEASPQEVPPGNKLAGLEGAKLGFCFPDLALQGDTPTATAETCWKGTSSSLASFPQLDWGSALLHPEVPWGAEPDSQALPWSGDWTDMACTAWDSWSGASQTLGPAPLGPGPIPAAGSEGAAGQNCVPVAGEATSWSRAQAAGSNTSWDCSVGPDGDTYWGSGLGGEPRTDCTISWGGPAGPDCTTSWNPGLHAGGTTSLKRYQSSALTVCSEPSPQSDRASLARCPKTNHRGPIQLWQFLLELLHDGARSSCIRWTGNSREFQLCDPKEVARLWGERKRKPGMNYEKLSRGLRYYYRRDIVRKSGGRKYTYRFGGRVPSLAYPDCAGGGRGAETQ
How it was run: as §1

ELF3 = biological target: T11, ELF3 (Homo sapiens, UniProt P78545 1-371)
T11 sequence: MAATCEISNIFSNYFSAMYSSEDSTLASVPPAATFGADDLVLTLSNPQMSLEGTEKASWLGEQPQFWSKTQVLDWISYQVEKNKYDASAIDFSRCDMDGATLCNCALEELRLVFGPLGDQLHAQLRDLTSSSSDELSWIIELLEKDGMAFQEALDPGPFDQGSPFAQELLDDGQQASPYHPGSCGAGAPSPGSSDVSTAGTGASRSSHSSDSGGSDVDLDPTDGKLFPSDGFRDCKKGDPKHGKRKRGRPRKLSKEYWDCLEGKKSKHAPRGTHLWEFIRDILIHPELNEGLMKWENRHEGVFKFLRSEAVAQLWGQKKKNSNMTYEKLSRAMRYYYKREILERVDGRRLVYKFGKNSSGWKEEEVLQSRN
How it was run: as §1

ETV1 = ETV1 (Homo sapiens, UniProt P50549 1-477)
Chain of ETV1 (P50549 whole entry): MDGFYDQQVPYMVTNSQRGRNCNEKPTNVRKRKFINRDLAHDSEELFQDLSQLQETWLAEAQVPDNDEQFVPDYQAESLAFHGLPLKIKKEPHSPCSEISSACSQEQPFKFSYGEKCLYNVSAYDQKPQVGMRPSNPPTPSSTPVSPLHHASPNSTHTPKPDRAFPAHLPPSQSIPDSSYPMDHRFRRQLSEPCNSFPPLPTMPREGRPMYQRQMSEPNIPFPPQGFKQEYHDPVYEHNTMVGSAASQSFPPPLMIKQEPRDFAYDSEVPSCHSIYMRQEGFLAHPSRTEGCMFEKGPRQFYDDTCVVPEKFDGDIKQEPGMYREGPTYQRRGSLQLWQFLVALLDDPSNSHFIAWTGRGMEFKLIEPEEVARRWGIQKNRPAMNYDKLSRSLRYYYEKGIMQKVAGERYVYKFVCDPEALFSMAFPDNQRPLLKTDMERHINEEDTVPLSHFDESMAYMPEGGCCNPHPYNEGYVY
How it was run: as §1

Sequence | binding signal (FLI1) | binding signal (ELK1) | binding signal (GABPA) | binding signal (ERG) | binding signal (ELF1) | binding signal (EHF) | binding signal (SPI1) | binding signal (SPIB) | binding signal (ELK3) | binding signal (FEV) | binding signal (ETV5) | binding signal (SPIC) | binding signal (ELF4) | binding signal (ELK4) | binding signal (ETV2) | binding signal (ELF3) | binding signal (ETV1)
GTGTTT | 1.15 fold enrichment (6-mer frequency, TF over GST control) | 1.19 fold enrichment (6-mer frequency, TF over GST control) | 1.08 fold enrichment (6-mer frequency, TF over GST control) | 1.07 fold enrichment (6-mer frequency, TF over GST control) | 1.16 fold enrichment (6-mer frequency, TF over GST control) | 1.09 fold enrichment (6-mer frequency, TF over GST control) | 1.11 fold enrichment (6-mer frequency, TF over GST control) | 1.16 fold enrichment (6-mer frequency, TF over GST control) | 1.2 fold enrichment (6-mer frequency, TF over GST control) | 1.09 fold enrichment (6-mer frequency, TF over GST control) | 1.14 fold enrichment (6-mer frequency, TF over GST control) | 1.21 fold enrichment (6-mer frequency, TF over GST control) | 1.18 fold enrichment (6-mer frequency, TF over GST control) | 1.11 fold enrichment (6-mer frequency, TF over GST control) | 1.02 fold enrichment (6-mer frequency, TF over GST control) | 1.17 fold enrichment (6-mer frequency, TF over GST control) | 1.21 fold enrichment (6-mer frequency, TF over GST control)
CACCAC | 1.15 fold enrichment (6-mer frequency, TF over GST control) | 1.2 fold enrichment (6-mer frequency, TF over GST control) | 1.23 fold enrichment (6-mer frequency, TF over GST control) | 1.18 fold enrichment (6-mer frequency, TF over GST control) | 1.18 fold enrichment (6-mer frequency, TF over GST control) | 1.11 fold enrichment (6-mer frequency, TF over GST control) | 1.18 fold enrichment (6-mer frequency, TF over GST control) | 1.14 fold enrichment (6-mer frequency, TF over GST control) | 1.06 fold enrichment (6-mer frequency, TF over GST control) | 1.19 fold enrichment (6-mer frequency, TF over GST control) | 1.1 fold enrichment (6-mer frequency, TF over GST control) | 1.3 fold enrichment (6-mer frequency, TF over GST control) | 1.13 fold enrichment (6-mer frequency, TF over GST control) | 1.22 fold enrichment (6-mer frequency, TF over GST control) | 1.14 fold enrichment (6-mer frequency, TF over GST control) | 1.24 fold enrichment (6-mer frequency, TF over GST control) | 1.16 fold enrichment (6-mer frequency, TF over GST control)
CGGATG | 1.53 fold enrichment (6-mer frequency, TF over GST control) | 1.66 fold enrichment (6-mer frequency, TF over GST control) | 1.49 fold enrichment (6-mer frequency, TF over GST control) | 1.92 fold enrichment (6-mer frequency, TF over GST control) | 1.45 fold enrichment (6-mer frequency, TF over GST control) | 1.67 fold enrichment (6-mer frequency, TF over GST control) | 1.52 fold enrichment (6-mer frequency, TF over GST control) | 1.6 fold enrichment (6-mer frequency, TF over GST control) | 1.6 fold enrichment (6-mer frequency, TF over GST control) | 2.16 fold enrichment (6-mer frequency, TF over GST control) | 1.71 fold enrichment (6-mer frequency, TF over GST control) | 1.48 fold enrichment (6-mer frequency, TF over GST control) | 1.36 fold enrichment (6-mer frequency, TF over GST control) | 1.31 fold enrichment (6-mer frequency, TF over GST control) | 1.39 fold enrichment (6-mer frequency, TF over GST control) | 1.48 fold enrichment (6-mer frequency, TF over GST control) | 1.74 fold enrichment (6-mer frequency, TF over GST control)
